Molecules are shown by their SMILES. This is part of a sample that, as a whole, favours compounds with a hit. Of some 79,000 tested, about 15% had one in any assay. A number with no mark means an inactive call. Active and inactive are the calls of the source. No stated cut-off is given here; in the data, active means growth inhibition above about 70%; inactive means the rest.

In PubChem BioAssay (NCI) one finds growth inhibition data, which are given here for 20 compounds.

Assay [1] is described as follows: NCI Yeast Anticancer Drug Screen. Data for the rad50 strain (AID 155).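 Further: 0% = growth of vehicle-only cultures of the same strain.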 The conditions noted are these: S. cerevisiae rad50 strain growth inhibition; at 50.0 µM; hits give high values. The gist of the method: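 A DNA repair-deficient yeast mutant serves as the test organism; compound-induced growth inhibition is calculated against vehicle-treated cells.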
Assay [2] can be described thus: NCI Yeast Anticancer Drug Screen. Data for the mec2-1 strain (AID 157). The settings on record: S. cerevisiae mec2-1 strain, at 50.0 µM, hits give high values. The gist of the method: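 Growth inhibition is read against vehicle-treated controls after compound exposure of the mec2-1 yeast strain, which is defective in DNA damage repair or cell cycle control.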
Assay [3] in a line: NCI Yeast Anticancer Drug Screen. Data for the sgs1 mgt1 strain (AID 161).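 Further: 0% = growth of cultures given vehicle only.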 The conditions noted are these: S. cerevisiae sgs1 mgt1 strain, at 50.0 µM, hits give high values. The method, boiled down:
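Growth of a repair-deficient yeast mutant was monitored after compound treatment and expressed as inhibition relative to vehicle-treated cultures.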

A short description of assay [4]: NCI Yeast Anticancer Drug Screen. Data for the cln2 rad14 strain (AID 165).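 Further: 0% = growth equal to vehicle treated cultures.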 The settings on record: S. cerevisiae cln2 rad14 strain, at 50.0 µM, hits give high values. The gist of the method:
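Growth inhibition, relative to vehicle-treated controls, is the read-out. The test organism is a yeast strain with defined genetic alterations, cln2 rad14.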

Assay [5] is described as follows: NCI Yeast Anticancer Drug Screen. Data for the bub3 strain (AID 167). The conditions noted are these: S. cerevisiae bub3 mutant strain, at 50.0 µM, hits give high values. The gist of the method: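 Inhibition values come from growth of compound-treated mutant yeast normalised to vehicle-treated controls.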
A short description of assay [6]: NCI Yeast Anticancer Drug Screen. Data for the mlh1 rad18 strain (AID 175). The settings on record: S. cerevisiae mlh1 rad18 strain growth inhibition; at 50.0 µM; hits give high values. The gist of the method:
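Cells of a genetically altered yeast strain, deficient in DNA damage repair, were treated with compound. Their growth was then compared with that of vehicle-treated cultures to give inhibition.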

Regarding `COc1ccc2c(c1)OC1(OCCO1)[C@@H]1C2CC[C@@]2(C)C1CCC21OCCO1` (stereo not given in full), the growth inhibition is 48.2% in assay [1]; 17.9% in assay [2]; 38.9% in assay [3]; 28.8% in assay [4]; 15.8% in assay [5]; 58.5% in assay [6].

Turning to `CN(CCOc1ccccc1)Cc1ccccc1`, the growth inhibition in assay [1] is 33.1%; in assay [2], 7.15%; in assay [3], 50.7%; in assay [4] it was 31.3%; in assay [5] it was 40.1%; in assay [6], 34.4%.

As to `CCCCN(CC)CCNc1cc(C)nc(/N=C(\N)Nc2ccc(Cl)c(Cl)c2)n1`, the growth inhibition in assay [1] is 95.8% (active); in assay [2], 85% (active); in assay [3] it was 96.3% (active); in assay [4], 29.1%; in assay [5], 76.5% (active); in assay [6], 92.5% (active).

With `C=CC1C(C[C@@H]2c3cc(O)c(O)cc3CCN2C(C)=O)C(C(=O)OC)=CO[C@H]1OC1OC(CO)C(O)C(O)C1O` (stereo not given in full), the growth inhibition is -1.15% in assay [1]; -38.4% in assay [2]; -32.8% in assay [3]; 14.8% in assay [4]; -35% in assay [5]; 19.4% in assay [6].

For `CCOC(=O)CCN(CCC(=O)OCC)Cc1cc(Cl)c2cccnc2c1O`, the growth inhibition in assay [1] was 99.1% (active); in assay [2], 98.6% (active); in assay [3], 99% (active); in assay [4], 98.5% (active); in assay [5] it was 99.3% (active); in assay [6], 97.8% (active).

Take `COC1OC(CCl)C(Cl)C(Cl)C1O` (stereo not given): the growth inhibition in assay [1] is 17.7%; in assay [2], -7.85%; in assay [3], 4.55%; in assay [4], -44.2%; in assay [5], 5.9%; in assay [6], 4.8%.

Consider `Cc1ccc(CCn2cnc3c(N(CCO)CCO)ncnc32)cc1`, for which the growth inhibition in assay [1] is -8.45%; in assay [2], 23.8%; in assay [3], -6.85%; in assay [4], 15.6%; in assay [5], 7.95%; in assay [6], -9.6%.

On to `O=C(N1CCOCC1)C12OC3CC(CC(C3)O1)O2`, for which the growth inhibition is 8.5% in assay [1]; 1.95% in assay [2]; 3.45% in assay [3]; 11.2% in assay [4]; 17.6% in assay [5]; 4.65% in assay [6].

Regarding `CCC(C1=CCCCC1)c1nc2c([nH]1)c(=O)n(C)c(=O)n2C` (stereo not given), the growth inhibition is 7.95% in assay [1]; 8.5% in assay [2]; 23.6% in assay [3]; 8.65% in assay [4]; 17.6% in assay [5]; 45.5% in assay [6].

As for `O=CSC(=Nc1ccc(Cl)cc1)NC(=O)COc1ccc(Cl)cc1`, the growth inhibition is 5.05% in assay [1]; -21.4% in assay [2]; 58.9% in assay [3]; -22.4% in assay [4]; 33.3% in assay [5]; 12.3% in assay [6].

Regarding `Cc1cc(C=O)c(C)[nH]1`, the growth inhibition was 3.9% in assay [1]; -3.55% in assay [2]; -2.4% in assay [3]; -11.2% in assay [4]; 1.55% in assay [5]; -4.4% in assay [6].

As to `CCc1[nH]c2ccc(C)cc2c1C(=O)c1cccnc1`, the growth inhibition was 5.3% in assay [1]; -0.15% in assay [2]; 16.4% in assay [3]; 7.2% in assay [4]; 21.3% in assay [5]; 7.6% in assay [6].

In the case of `C=C1CC2(C)C(=O)CCCC2OC1=O` (stereo not given), the growth inhibition was 4.05% in assay [1]; -0.85% in assay [2]; 10.1% in assay [3]; -14.9% in assay [4]; 4.8% in assay [5]; 4% in assay [6].

As for `N#C/C(=C/C=C/c1ccco1)C(N)=O`, the growth inhibition is 9.9% in assay [1]; 1.65% in assay [2]; 15.6% in assay [3]; 10.6% in assay [4]; -6.25% in assay [5]; 13.4% in assay [6].

On to `C=CCOc1ccc(C2CCCCC2)cc1`, for which the growth inhibition was 42% in assay [1]; 16.9% in assay [2]; 20.5% in assay [3]; 11.6% in assay [4]; -2.75% in assay [5]; 18.3% in assay [6].

`O=C(O)CCC(=O)c1ccc[nH]1`: the growth inhibition in assay [1] is 7.3%; in assay [2], -23.2%; in assay [3] it was -30.1%; in assay [4] it was 19.2%; in assay [5], 15.1%; in assay [6], -19.1%.

For the compound `Cc1ccc(C)c(NC(=O)CCC(=O)C(C#N)c2nc3ccccc3s2)c1` (stereo not given), the growth inhibition is 25.9% in assay [1]; -3.3% in assay [2]; -5.15% in assay [3]; 17.6% in assay [4]; 3.7% in assay [5]; -5.7% in assay [6].

On to `COc1ccccc1C(C)C`, for which the growth inhibition in assay [1] is -11.1%; in assay [2], -3.8%; in assay [3], -0.85%; in assay [4], -21.8%; in assay [5] it was -6.45%; in assay [6] it was -16.2%.

For `Clc1ccc(Cl)c(N=Nc2cc3c4c(c2)CCN4CCC3)c1`, the growth inhibition was -34% in assay [1]; -35.1% in assay [2]; -15.2% in assay [3]; -16.3% in assay [4]; -10.8% in assay [5]; -18.8% in assay [6].

With `CC1CCC(O)C(C(O)CC2CC(=O)NC(=O)C2)C1` (stereo not given), the growth inhibition in assay [1] was 23.3%; in assay [2], -3.3%; in assay [3] it was 5.4%; in assay [4], -21.7%; in assay [5] it was 4%; in assay [6], 3.45%.
